In the library only some 2.2% were active in any assay of this set; here they are far more common.
Vaccinia Venus – qHTS for Stage-Specific Inhibitors of Vaccinia Orthopoxvirus: Venus Reporter Primary qHTS. hit rate 0.46% among 330,000. Potency, µM (highest dose often 36.5 µM), for the others: at the top dose activity change, negative = inhibition, most hits filed as inhibitors. Vaccinia virus Venus reporter expression, fluorescence; calls by dose curve; tested in A549 cells; note: nearly all actives have a fitted effect of over 30% in size
FMDV antiviral – High Throughput Screening for Foot and Mouth Disease Virus Antivirals; AID 1159524, 2015; hit rate 1.2% among 410,000; Potency, µM (doses to about 57.9 µM), for the others: at the top dose activity change, negative = inhibition, usual class: inhibitors; FMDV antiviral cell-based qHTS; calls by dose curve; tested in HEK293T cells; note: read-out not given here; nearly all actives have a fitted effect of over 45% in size
FBPA Giardia inh – qHTS Assay for Inhibitors of Fructose-1,6-bisphosphate Aldolase from Giardia Lamblia | A8B2U2 | purified Giardia FBPA | Potency, µM (top dose mostly 59.6 µM), for the others: top-dose activity, negative = inhibition, most hits filed as inhibitors | hit rate 0.71% among 290,000; active = well fitted inhibition curve with a large enough effect; inconclusive = small, poorly fitted or top-dose-only effect, or effect the other way; note: nearly all actives have a fitted effect of over 55% in size
Target sequence (A8B2U2 whole entry, looked up): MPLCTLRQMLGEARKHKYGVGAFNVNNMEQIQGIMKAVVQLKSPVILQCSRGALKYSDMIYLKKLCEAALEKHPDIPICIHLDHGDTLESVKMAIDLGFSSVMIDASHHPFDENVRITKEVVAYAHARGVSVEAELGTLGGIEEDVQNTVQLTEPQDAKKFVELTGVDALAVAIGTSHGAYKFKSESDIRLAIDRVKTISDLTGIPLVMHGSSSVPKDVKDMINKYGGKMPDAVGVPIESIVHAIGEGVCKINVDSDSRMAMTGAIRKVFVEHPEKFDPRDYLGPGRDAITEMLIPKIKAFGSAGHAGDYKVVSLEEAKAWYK
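Giardia FBPA (40 nM reagent) was preincubated 10 min at RT with compound (up to 57.5 uM final), then substrate plus GAPDH/TPI/NAD/arsenate coupling system with diaphorase/resazurin was added; resorufin fluorescence (525/598 nm) was read after 20 min.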
VACV mCherry inh – qHTS for Stage-Specific Inhibitors of Vaccinia Orthopoxvirus: mCherry Reporter Primary qHTS; Vaccinia virus mCherry reporter infection, fluorescence; Potency, µM (top dose mostly 36.5 µM), without a hit: at the top dose activity change, negative = inhibition, usual class: inhibitors; AID 720579, 2013; hit rate 0.63% among 310,000; calls by dose curve; tested in A549 cells; note: nearly all actives have a fitted effect of over 35% in size
Numbers without * were called inactive; i = inactive; ? = inconclusive; nt = not tested or not shown; [ ] = another dose, or the depositor's remark. % is set by controls: 0 for no effect and ±100 for the full control effect; potency is the fitted concentration of half-maximal effect.

SMILES	Vaccinia Venus	FMDV antiviral	FBPA Giardia inh	VACV mCherry inh
Cc1c(C(=O)Nc2ccncc2)sc2nc(-c3ccccc3)cn12	?	20µM*	-13%	-4%
CC[C@H](C)C1OC(=O)[C@@H](C)[C@@H](CC)NC(=O)[C@H](C)N(C)C(=O)C(C)(C)C(=O)C(C)NC(=O)[C@H](Cc2ccc(OC)cc2)N(C)C(=O)[C@H](C(C)C)N(C)C(=O)CNC(=O)[C@H](CC(C)C)N(C)C(=O)CNC1=O (stereo partly drawn)	1µM*	-6%	nt	0.89µM*
O=C1NC2C(=CC(O)C(O)C2O)c2cc3c(cc21)OCO3 (stereo not drawn)	1µM*	?	nt	?
C[C@@H]1O[C@@H](OC[C@H]2O[C@@H](Oc3c(-c4ccc(OCCO)c(OCCO)c4)oc4cc(OCCO)cc(O)c4c3=O)[C@H](O)[C@@H](O)[C@@H]2O)[C@H](O)[C@H](O)[C@H]1O	-3%	-3%	nt	-11%
CC(O)(COc1ccccc1)c1ccc2c(c1)CN(C/C=C/c1ccco1)CCO2 (stereo not drawn)	3%	-5%	nt	-5%
O=C(Nc1nc2ccccc2[nH]1)c1ccc(F)cc1	nt	20µM*	-8%	nt
CCCCNc1c(-c2ccc(OC)c(SC3CCCCC3)c2)nc2cnccn12	?	0%	nt	?
CCn1c(SCC(=O)NCc2ccco2)nc2ccccc2c1=O	nt	-7%	1%	nt
O=C(CCc1ccccc1)NC(c1cccs1)c1cc(Cl)c2cccnc2c1O (stereo not drawn)	?	-26%	14%	8.9µM*
C=C1C(=O)[C@]23C[C@H]1CCC2[C@]1(C)CCC[C@@](C)(C(=O)O)C1C[C@@H]3O (stereo partly drawn)	3.5µM*	25µM*	nt	6.3µM*
Cc1cccc(Cn2c(=O)n(CC3CCC(C(=O)N4CCC(C)CC4)CC3)c(=O)c3sccc32)c1 (stereo not drawn)	?	32µM*	nt	?
CCn1cc(CN(C)C(=O)CSc2nc(-c3ccco3)cc(C(F)(F)F)n2)c(C)n1	-22%	20µM*	nt	-28%
Cc1nc(SCc2nc3ccccc3[nH]2)c2oc3ccc(Br)cc3c2n1	nt	35µM*	nt	nt
CCCn1c(CN(Cc2ccccc2)Cc2ccccc2)nc2c1c(=O)n(C)c(=O)n2C	-12%	25µM*	22%	-28%
COc1ccc(C(NC(=O)c2cccnc2)c2cc(Cl)c3cccnc3c2O)cc1OC (stereo not drawn)	?	?	8%	-11%[1.46 µM]
COc1cc(N2CCC(O)CC2)ccc1Nc1nnc(Cl)c(Nc2ccccc2S(C)(=O)=O)n1	?	20µM*	nt	?
O=C(C[n+]1ccccc1)c1ccc(O)c(O)c1	-7%	nt	nt	?
COc1ccc(-c2cc(C3CCN(c4ccc(C(C)=O)cc4[N+](=O)[O-])CC3)[nH]n2)cc1	nt	18µM*	-5%	nt
Cc1cccc(N(Cc2cc(=O)[nH]c3ccccc23)C(=O)CCl)c1	13µM*	20µM*	0%	?
COc1ccc(CN([C@H](CO)CC(C)C)S(=O)(=O)N(Cc2ccccc2)[C@H](CO)CC(C)C)cc1	13µM*	?	nt	?
CN=c1scc(C)n1/N=C/c1ccc(O)cc1O	-26%	?	-3%	nt
Cc1cc(C(C)(C)C)cc(C)c1CCNC(=O)c1ccc[n+]([O-])c1	25%	-11%	2%	10µM*
CC(C)c1nn2c(=O)cc(COC(=O)c3ccccc3NC(=O)c3cccc(Cl)c3)nc2s1	-21%	8.9µM*	nt	i
CC(C)(C)OC(=O)N1CC=C2C(C#N)=C(N)C(C#N)(C#N)C(c3cccs3)C2C1 (stereo not drawn)	nt	22µM*	?	nt
CCCCn1c(=N)n(CCOc2ccccc2OC)c2ccccc21	-20%[7.34 µM]	?	nt	-19%[7.34 µM]
SMILES	Vaccinia Venus	FMDV antiviral	FBPA Giardia inh	VACV mCherry inh
O=[N+]([O-])c1cc2no[n+]([O-])c2cc1N1CCCCC1	-11%	32µM*	nt	i
Cc1ccnc2ncccc12	-4%	nt	nt	-18%
CCOC(=O)c1ccc(NC(=O)c2ccc(C)c(S(=O)(=O)N3CCOCC3)c2)cc1	?	14µM*	-9%	?
COc1ccc(-c2oc3ccc(N4CCOCC4)cc3c2C#CCO)cc1	?	28µM*	nt	5.6µM*
Oc1cccc(NC(=S)Nc2ccc(SC(F)F)cc2)c1	-19%	-1%	-5%	-16%
O=[N+]([O-])c1cccc(-c2ccc(/C=N/NC(=S)Nc3cccc(F)c3)o2)c1	-16%	?	9%	-6%
O=C(c1cccs1)N1CCN(C(=O)c2cccs2)C1=S	?	35µM*	nt	?
O=C1C(=O)c2ccccc2C(O)=C1c1cccc([N+](=O)[O-])c1	0%	40µM*	?	-29%
O=C(c1ccco1)N1CCN(Cc2c(Cl)cccc2Cl)CC1	nt	0%	6%	nt
Cc1nn(Cc2ccc(Cl)cc2Cl)c(C)c1NC(=O)CCl	nt	22µM*	-1%	nt
C[C@@H]1CN(Cc2ccc3c(c2)CN(C(=O)CN2CCOc4ccccc4C2)CCO3)C[C@H](C)O1	1%	-7%	nt	-9%
Cc1cc(=O)oc(C)c1C(=O)Nc1ccc2nsnc2c1	?	25µM*	-2%	nt
Cc1ccc(SC[C@H](C)CN2CC[C@H](O)CCC2=O)cc1	-13%	nt	nt	-1%
OC1CCN(Cc2ccc3c(c2)CN(C/C=C/c2ccco2)CCO3)CC1	-1%	-6%	nt	-1%
CN(C)c1ccc(C=c2c3ccccc3n3c2cc(-c2ccc(Cl)cc2)[n+]3C)cc1	50%	?	nt	7%
C=CC[C@H](CC(=O)N(CCO)Cc1ccccc1)C(=O)N[C@@H](COC(=O)[C@@H](CC=C)CC(=O)OC(C)(C)C)Cc1c[nH]c2ccccc12	11µM*	?	nt	?
O=S(=O)(NC1CC(NS(=O)(=O)OCC(Cl)(Cl)Cl)C2CCCCC12)OCC(Cl)(Cl)Cl (stereo not drawn)	11µM*	?	-2%	?
COc1ccccc1CCc1nnc(CCC(=O)NC(C)Cc2ccsc2)o1 (stereo not drawn)	1.8µM*	3%	1%	1.1µM*
C[C@@H]1CCC2[C@](C)(CO)[C@@H](O)CC[C@]2(C)[C@]12CCC(CO)(CCO)O2 (stereo partly drawn)	nt	-7%	0%	nt
CCCc1ccc(S(=O)(=O)N2CCC(c3nnc(-c4cccc(C)c4)o3)CC2)cc1	-19%	5%	nt	-15%
CC(C)(CNC(=O)c1cnn(-c2ncc3c(n2)-c2ccccc2CC3)c1C1CC1)N1CCOCC1	-10%	-13%	nt	i
CCCn1c(-c2ccc(F)cc2)nc2c(NCCCN3CCOCC3)nc(C)nc21	nt	nt	-8%	nt
COC(=O)N1C(=O)[C@](CC(C)C)(c2ccccc2)N1C(=O)OC	?	35µM*	10%	-28%
COC(=O)c1ccc(NC(=O)CN(C)S(=O)(=O)c2ccc3c(c2)CCCC(=O)N3)cc1	-4%	32µM*	nt	-12%
CCOc1cc(-c2nc(-c3ccc(-c4ccc(OC)cc4)nc3OC)no2)cc(OCC)c1OCC	-5%	-5%	nt	-3%
Cc1nc2ccccc2c2c1CC(C(C)(Cl)Br)O2 (stereo not drawn)	nt	8.9µM*	4%	nt
COc1cc(=O)n2c(c1C(=O)N1CCc3ccccc3C1)CCN(Cc1ccc(CO)o1)CC2	-11%	3%	nt	-12%
CN(C)c1ccc(C=C2C(=O)NC(=S)NC2=O)cc1[N+](=O)[O-]	-4%	40µM*	?	i
CC(=O)C1CCC2C3CC=C4CC(SC(=N)N)CCC4(C)C3CCC12C (stereo not drawn)	16µM*	0%	nt	?

Assay outcomes from PubChem BioAssay.
